Compound activity (PubChem)
An excerpt weighted towards active compounds, which were near 1.1% of everything screened.
RXFP1 antag – RXFP1 (human) relaxin receptor antagonism; Q9HBX9; AID 1259400; activity change, negative = inhibition, % at 57.5 µM; hit rate 0.59% among 350,000; HEK293-RXFP1, relaxin-stimulated cAMP HTRF, 30 min; stronger effect = lower value;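 active means activity change of -60% or lower, but not beyond a set lower limit; inconclusive means change between -60% and -40%, or beyond the set limit; inactive means change above -40%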
Tb PFK inh – T. brucei PFK enzyme inhibition; O15648; T. brucei PFK, ADP-Glo luminescence; Potency, µM (doses to about 57.5 µM), most hits filed as inhibitors; hit rate 0.17% among 330,000; further: nearly all actives have a fitted effect of over 60% in size
Target sequence (O15648 whole entry, looked up): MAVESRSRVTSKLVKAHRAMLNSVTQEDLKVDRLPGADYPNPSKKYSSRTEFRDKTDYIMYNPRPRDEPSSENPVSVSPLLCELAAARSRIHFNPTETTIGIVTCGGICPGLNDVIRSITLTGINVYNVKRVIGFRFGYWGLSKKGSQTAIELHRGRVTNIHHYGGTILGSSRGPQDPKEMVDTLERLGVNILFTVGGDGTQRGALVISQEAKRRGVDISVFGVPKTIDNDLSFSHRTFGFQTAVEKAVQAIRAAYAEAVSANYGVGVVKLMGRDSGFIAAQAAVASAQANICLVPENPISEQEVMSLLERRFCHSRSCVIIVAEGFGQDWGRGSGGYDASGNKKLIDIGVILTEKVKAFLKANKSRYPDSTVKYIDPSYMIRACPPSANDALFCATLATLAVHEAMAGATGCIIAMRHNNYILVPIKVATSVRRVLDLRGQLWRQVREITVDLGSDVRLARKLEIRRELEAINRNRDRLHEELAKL
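ADP-Glo luminescence quantified ADP after 45 min at room temperature, with 1.25 nM T. brucei PFK, 0.1 mM ATP and 0.5 mM fructose-6-phosphate in pH 8.0 TEA buffer. qHTS titrations up to 57 µM; curves classified by quality.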
gsp ag – gsp mutant agonism; gsp mutant cells, cAMP HTRF, 30 min; Potency, µM (highest dose often 76.9 µM), hits mostly activators; hit rate 0.13% among 340,000; AID 624287; active means well fitted activation curve with a large enough effect; inconclusive means small, poorly fitted or top-dose-only effect, or another doubt; inactive means no such curve, though single readings can be large or run the other way; cell line not stated here;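 further: phosphodiesterase inhibitor Ro 20-1724 added with compounds to block cAMP breakdown; nearly all actives have a fitted effect of over 60% in size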
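Cells stably selected in G418 were plated at 2000/well, grown 16-24 hr, then given compounds in DMSO with the PDE inhibitor […] (300 uM solution added) for 30 min at 37C; cAMP was read by HTRF.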
p53 reactivator – restores transcriptional activity of mutant p53 | H1299 p53-A138V BP100-luciferase reporter, luminescence, 24 h | Potency, µM (doses to about 92.2 µM), hits mostly activators | hit rate 0.063% among 320,000 | AID 504706; further: nearly all actives have a fitted effect of over 45% in size
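p53-null H1299 cells stably carrying temperature-sensitive p53-A138V and a BP100-luciferase reporter were pinned with compounds (4-point, 1:5 series) and held 24 hrs at 37 deg C. Luminescence was read 10 min after detection reagent.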
RXFP1 agonist – agonists of human relaxin receptor RXFP1; HEK293T-RXFP1 cAMP TR-FRET, 30 min; response scale: percent of porcine relaxin response, buffer zero; hit rate 0.3% among 370,000; AID 2676; Potency, µM (series often up to 57.5 µM), most hits filed as activators; further: nearly all actives have a fitted effect of over 60% in size
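HEK293 cells stably expressing RXFP1, treated 30 min at 37C with compounds plus PDE4 inhibitor Ro 20174; cAMP measured by HTRF TR-FRET. Normalized to buffer and 29 nM porcine relaxin; EC50 by Hill fit.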
gsp antagonist – antagonists of gsp mutant (McCune-Albright syndrome); gsp-mutant cells, cAMP HTRF, 30 min; Potency, µM (doses to about 76.9 µM), actives largely listed as inhibitors; hit rate 0.4% among 340,000; AID 624288; calls by dose curve; cell line not stated here;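 further: intracellular cAMP measured with PDE inhibitor Ro 20-1724 present during compound exposure; nearly all actives have a fitted effect of over 65% in size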
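HTRF cAMP read-out (cAMP-d2 plus anti-cAMP antibody-K in lysis buffer, 30 min RT). Before lysis, cells are exposed to compounds with […] for 30 min at 37C in DPBS containing Ca/Mg, BSA and Tween 20.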
Large screens that a line does not name were inactive. Unless noted, the call rests on the fitted dose curve; in most records, active means well fitted curve in the direction sought with a large enough effect; inconclusive means small, poorly fitted or top-dose-only effect, or another doubt; inactive means no such curve, though single readings can be large; an effect the other way counts as inactive or inconclusive.

O=C(Nc1ccc2c(c1)OCCO2)c1cnc2ccccn2c1=O	gsp ag 8.9µM (no result: Tb PFK inh, p53 reactivator, RXFP1 agonist)
COc1ccc2c(c1)c1nnc(SC)nc1n2C	none
CC(=O)Nc1ccc(NC(=O)CCn2c(=O)oc3ccccc32)cc1	none
O=C(CCN1C(=O)/C(=C\c2ccccc2Cl)SC1=S)Nc1cccnc1	RXFP1 antag inconclusive, p53 reactivator inconclusive, gsp antagonist 35µM
COCCn1c(=O)[nH]c2cc(C(=O)N3CCN(c4ccccc4OC)CC3)ccc2c1=O	none
O=C1OCC2OC(O)C(O)C(O)C2OC(=O)c2cc(O)c(O)c(O)c2-c2c(O)c(O)c3oc(=O)c4c(c(O)c(O)c5oc(=O)c2c3c54)-c2c1cc(O)c(O)c2O (stereo unspecified)	Tb PFK inh 0.95µM (no result: RXFP1 antag, gsp ag, gsp antagonist)
COc1cccc(NC(=O)Nc2nc(-c3ccc(OC)c(OC)c3)cs2)c1	RXFP1 antag -62, gsp ag inconclusive
O=c1oc2ccccc2c(Nc2ccc(Cl)cc2)c1[N+](=O)[O-]	gsp antagonist 28µM
Cc1nc(Nc2ccc(Cl)cc2Cl)sc1C(=O)Nc1ccccc1	p53 reactivator inconclusive, gsp antagonist inconclusive
CCOC(=O)c1ccc(NC(=O)c2csc3c2CCCC3)cc1	RXFP1 antag -93 (no result: Tb PFK inh, gsp ag, p53 reactivator, gsp antagonist)
CN(C)c1ccc(/C=C2\SC(=S)N(Nc3ncc(C(F)(F)F)cc3Cl)C2=O)cc1	none
COc1ccc(/C=C/C(=O)Nc2ccc(C)c(S(=O)(=O)N3CCOCC3)c2)cc1	gsp antagonist 32µM (no result: RXFP1 antag, gsp ag, RXFP1 agonist)
CCOC(=O)c1c(CSC(=N)N)n(-c2ccccc2)c2cc(Br)c(OC(C)=O)cc12	RXFP1 antag -61
CC(C)n1ncc2c(C(=O)NCC(=O)Nc3ccccc3Br)cc(C3CC3)nc21	RXFP1 antag -88.0
CCN1C(=O)/C(=C/c2cn(-c3ccccc3)nc2-c2cccnc2)SC1=S	gsp antagonist inconclusive (no result: Tb PFK inh, p53 reactivator, RXFP1 agonist)
O=C(O)c1c2c(nc3ccc(S(=O)(=O)N4CCC(C(=O)NCc5ccc(Cl)cc5)CC4)cc13)CCCC2	Tb PFK inh inconclusive
C=CC(=O)N1C/C(=C/c2ccc(Cl)cc2)C(=O)/C(=C\c2ccc(Cl)cc2)C1	RXFP1 antag -67 (no result: Tb PFK inh, p53 reactivator, RXFP1 agonist)
c1cc(CNc2ccc3c(c2)OCCO3)ccn1	p53 reactivator 25µM
Cc1cc(N)n2nc(C)c(-c3ccc(Cl)cc3)c2n1	none (no result: gsp antagonist)
COc1ccc(OCCNC(=O)C(Cc2c[nH]c3ccccc23)NC(C)=O)cc1 (stereo unspecified)	gsp ag 10µM
CC(=O)c1cccc(N/C=C\C(=O)c2ccc(C)cc2)c1	p53 reactivator 35µM
Oc1c(Cl)cc(Cl)cc1C1=NNC(c2ccc(Cl)cc2)C1 (stereo unspecified)	none
CCC1(c2ccccc2)SCC(c2ccccc2)=NC1=O (stereo unspecified)	RXFP1 antag -62 (no result: Tb PFK inh, p53 reactivator, RXFP1 agonist)
Brc1ccc(-c2ccc(/C=N/Nc3nc(N4CCOCC4)nc(N4CCOCC4)n3)o2)cc1	gsp antagonist 20µM
O=C1C(Cl)=C(NC(=O)c2ccccc2)C(=O)C(Cl)=C1NC(=O)c1ccccc1	RXFP1 antag -105, Tb PFK inh inconclusive, gsp antagonist inconclusive
COc1ccc(C(=O)CSc2n[nH]c(=O)n2Cc2ccco2)cc1	none
COc1ccc(CCNC(=O)CSc2ccc(-c3ccccc3)nn2)cc1	none (no result: RXFP1 antag, gsp ag, gsp antagonist)
CN(C)CCNc1ncnc2c1sc1nc(-c3ccccc3)c3c(c12)CCCC3	none
Cc1c(C(=O)Nc2ccc(-n3cnnn3)cc2)oc2ccccc12	none
O=C(N/N=C/C(Cl)=C/c1ccc([N+](=O)[O-])cc1)C(=O)Nc1cccc(C(=O)O)c1	gsp ag inconclusive
